HPGD block = inhibitors of human 15-hydroxyprostaglandin dehydrogenase (HPGD); 150,000 tested, 4.3% active; purified HPGD, NADH fluorescence kinetic, PGE2 substrate; P15428; AID 894; Potency, µM, most hits filed as inhibitors
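20 nM HPGD preincubated 15 min at room temperature with compound in 50 mM Tris-HCl pH 8, 0.01% Tween 20. Started with 1 mM NAD+ and 30 uM prostaglandin E2; NADH fluorescence (360/450 nm) read 5 times over 30-s intervals, last minus first.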
ALDH1A1 inh = blocks purified human ALDH1A1 activity. P00352. Purified ALDH1A1, NADH fluorescence, propionaldehyde substrate. Potency, µM (top dose mostly 75.3 µM), most hits filed as inhibitors. 220,000 tested, 7.3% active. AID 1030
Target sequence (P00352 whole entry, looked up): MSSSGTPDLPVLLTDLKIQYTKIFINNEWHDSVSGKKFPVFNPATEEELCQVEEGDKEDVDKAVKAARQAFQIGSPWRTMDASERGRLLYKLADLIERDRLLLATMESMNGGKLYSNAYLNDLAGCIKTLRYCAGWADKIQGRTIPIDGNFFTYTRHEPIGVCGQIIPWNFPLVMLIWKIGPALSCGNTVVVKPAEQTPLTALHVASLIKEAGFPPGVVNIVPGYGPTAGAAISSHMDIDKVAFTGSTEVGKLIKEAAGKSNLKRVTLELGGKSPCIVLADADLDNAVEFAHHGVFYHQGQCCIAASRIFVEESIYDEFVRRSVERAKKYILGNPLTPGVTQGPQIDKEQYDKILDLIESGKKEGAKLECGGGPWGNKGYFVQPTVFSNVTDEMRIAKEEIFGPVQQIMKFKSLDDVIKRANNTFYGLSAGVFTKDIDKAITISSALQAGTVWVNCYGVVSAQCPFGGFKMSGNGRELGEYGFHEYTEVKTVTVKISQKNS
Lamin A splicing = modulators of lamin A splicing; Potency, µM (highest dose often 46.1 µM), actives largely listed as inhibitors; 200,000 tested, 0.01% active; AID 1487; HeLa LMNA splicing GFP/RFP minigene ratio, 48 h; active = well fitted inhibition curve with a large enough effect in the signal ratio, with a control signal flat, not every such curve was filed as active; inconclusive = small, poorly fitted or top-dose-only effect, or effect the other way, or a change in a side signal; the % refers to the signal ratio
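S3 HeLa stable clones carrying a lamin A-EGFP splicing minigene plus DsRed2 were seeded at 600 cells/well in Opti-MEM with 2% FBS, pin-dosed and incubated 48 h at 37°C. Acumen cytometry (488 nm) gave the GFP/RFP total-intensity ratio.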
KinaseGlo FLuc = counter-screen: inhibitors of Kinase-Glo firefly luciferase; 200,000 tested, 0.28% active; AID 1379; Q27757; Potency, µM (doses to about 38.3 µM), most hits filed as inhibitors; Kinase-Glo luciferase, ATP luminescence, 8 min; active = well fitted inhibition curve with a large enough effect; inconclusive = small, poorly fitted or top-dose-only effect; also: nearly all actives have a fitted effect of over 60% in size
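Inhibition of Kinase-Glo luciferase light generation was assessed at 10 uM ATP in pH 7.2 imidazole buffer, with luminescence measured after eight minutes at ambient temperature.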
PNC inhibitor = inhibitors of perinucleolar compartment assembly; PC3M PTB-GFP, PNC prevalence imaging, 16 h; hits give low values; activity change (PNC), negative = inhibition, % at 10 µM; 140,000 tested, 3.1% active;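 active = readout at or below -70, meaning at least 70% loss of cells showing the perinucleolar compartment, a nuclear body marking cancer cells; inconclusive = readout between -30 and a set limit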
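Read-out is percentage of cells bearing a perinucleolar compartment, from automated 20x imaging of fixed, Hoechst-stained PC3M PTB-GFP cells. Cells were seeded 4 h, then exposed 16 h to compound (23 nl of library stock) in duplicate plates.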
Of the large screens only hits and unclear results are named; the others gave an inactive call. Sampled rows, rich in hits. Any-hit rate of the full collection: about 10%. Unless noted, calls follow the shape of the dose curve; as a rule, active = well fitted inhibition curve with a large enough effect (not every such curve was filed as active); inconclusive = small, poorly fitted or top-dose-only effect, or another doubt; inactive = no such curve, though single readings can be large or run the other way.

CCCCNC(=O)N1CCN(C(=O)c2ccco2)CC1	none (no result: HPGD block, PNC inhibitor)
CC(C)(C)Sc1ccc(/C=N/O)cc1[N+](=O)[O-]	ALDH1A1 inh 22µM (no result: HPGD block, PNC inhibitor)
Cc1cc(C)cc(OCC(=O)N2Cc3ccccc3CC2C(=O)O)c1 (stereo not drawn)	none (no result: HPGD block, PNC inhibitor)
COc1cccc(C(=O)NCC(c2ccc3c(c2)OCO3)N2CCN(C)CC2)c1 (stereo not drawn)	none (no result: HPGD block, ALDH1A1 inh, KinaseGlo FLuc, PNC inhibitor)
COc1ccc(NS(=O)(=O)c2ccc(I)cc2)cc1N1CCN(C)CC1	ALDH1A1 inh inconclusive (no result: Lamin A splicing, PNC inhibitor)
Cc1ccc(S(=O)(=O)Cc2sc3ccccc3[n+]2C)cc1	HPGD block 22µM, ALDH1A1 inh inconclusive
CC(C)C(=O)c1cn(CC(=O)NCc2ccc3c(c2)OCO3)c2ccccc12	ALDH1A1 inh inconclusive
CCOc1cc(/C=C2/NC(=O)N(Cc3ccccc3F)C2=O)ccc1O	ALDH1A1 inh 8.91µM
CN(C)c1ccc(C(=S)Nc2ccccc2)cc1	ALDH1A1 inh inconclusive
Cc1ccc(NC(=O)c2nn(C34CC5CC(CC(C5)C3)C4)cc2[N+](=O)[O-])cc1	ALDH1A1 inh 0.028µM, Lamin A splicing inconclusive
CCc1ccc(S(=O)(=O)NC(=S)Nc2ccccc2)cc1	ALDH1A1 inh 32µM (no result: HPGD block, Lamin A splicing, KinaseGlo FLuc, PNC inhibitor)
CCN(CC)c1ccc(C=Nc2ccc(C)cc2)c(O)c1	ALDH1A1 inh inconclusive, Lamin A splicing inconclusive
C[n+]1ccccc1/C=N\O	Lamin A splicing inconclusive (no result: PNC inhibitor)
CCn1cc(/C=N\NC(=O)Cc2ccc(Cl)cc2)cn1	PNC inhibitor -99
Cc1nc([N+](=O)[O-])c(Br)n1CC(=O)c1cccc([N+](=O)[O-])c1	ALDH1A1 inh 25µM (no result: HPGD block, PNC inhibitor)
Cc1cc(Cl)ccc1OCC(=O)N1CCCCC1	HPGD block 28µM, Lamin A splicing inconclusive
CC(C)N(Cc1ccccc1)C(=O)c1nc(-c2ccc(Cl)cc2)n2c1CCCCC2	none (no result: HPGD block, ALDH1A1 inh, KinaseGlo FLuc, PNC inhibitor)
Cc1ccc(C2C3CSCC=C3C(C#N)=C(N)C2(C#N)C#N)cc1 (stereo not drawn)	ALDH1A1 inh 8.9µM
O=C(O)CSC1=NCCN1	none (no result: Lamin A splicing, PNC inhibitor)
O=[N+]([O-])c1ccc(Oc2cccnc2)nc1	none (no result: HPGD block, Lamin A splicing, KinaseGlo FLuc, PNC inhibitor)
OC[C@@H]1[C@@H](c2ccc(F)cc2)C(c2ccc(F)cc2)=NN1c1ccccc1	HPGD block inconclusive, ALDH1A1 inh inconclusive (no result: Lamin A splicing, PNC inhibitor)
CCOc1ccccc1N(C)C(=O)c1sc2nc3n(c(=O)c2c1C)CCCC3	none (no result: HPGD block, ALDH1A1 inh, KinaseGlo FLuc, PNC inhibitor)
O=S(=O)(NCc1nc2cccnc2n1Cc1ccccc1)c1ccc2c(c1)CCCC2	none (no result: HPGD block, ALDH1A1 inh, KinaseGlo FLuc, PNC inhibitor)
COC(=O)c1ccc(OC(=O)c2ccccn2)cc1	none
Cc1noc2ncnc(N3CCCCC3)c12	ALDH1A1 inh 31.6µM (no result: HPGD block, Lamin A splicing, PNC inhibitor)
O=C(/C=C/c1cccc([N+](=O)[O-])c1)NCCSCc1ccc(Cl)cc1Cl	ALDH1A1 inh inconclusive, Lamin A splicing inconclusive
CC1Cc2cc(/C(O)=C3/C(=O)C(=O)N(CCN4CCOCC4)C3c3cccc(Cl)c3)ccc2O1 (stereo not drawn)	HPGD block 28µM, ALDH1A1 inh 11µM, PNC inhibitor inconclusive
O=C1N(Cc2ccccc2F)c2ccccc2C12OCCCO2	ALDH1A1 inh 22µM
Cc1ccc(CSc2nnc(-c3ccco3)o2)cc1	HPGD block 25µM, PNC inhibitor inconclusive
CCOC(=O)CC1=NN(c2ccccc2)C(=O)/C1=C\c1ccc(N(C)C)cc1	ALDH1A1 inh 5µM
O=C(CCNc1cccc(Cl)c1)c1ccco1	ALDH1A1 inh 7.1µM
O=C1c2ccccc2C(=O)N1Nc1ccccc1	PNC inhibitor -106
COc1ccc(NC(=O)CSc2nnnn2Cc2ccccc2)cc1	ALDH1A1 inh inconclusive (no result: HPGD block, Lamin A splicing, PNC inhibitor)
O=C1[C@H]2O[C@@H]2[C@@H](O)[C@H]2[C@H]1CCn1c(=O)n(Cc3cc4c(cc3Cl)OCO4)c(=O)n12	none (no result: HPGD block, Lamin A splicing, KinaseGlo FLuc, PNC inhibitor)
CC1CCN(c2ccc(/C=N\Nc3nncn3N)cc2[N+](=O)[O-])CC1	ALDH1A1 inh inconclusive, PNC inhibitor -116
COc1ccc(CCNC(=O)C(=O)c2c[nH]c3ccccc23)cc1	none (no result: HPGD block, Lamin A splicing, KinaseGlo FLuc, PNC inhibitor)
COc1ccccc1NS(=O)(=O)c1cc(C(=O)O)ccc1F	none (no result: Lamin A splicing, PNC inhibitor)
CCCNC(=O)CSc1nc(-c2ccc(OC)cc2)cc(C(F)(F)F)n1	none (no result: HPGD block, ALDH1A1 inh, KinaseGlo FLuc, PNC inhibitor)

Screens: PubChem BioAssay, National Center for Advancing Translational Sciences (NCATS)
